Tcruzi prolif – T. cruzi intracellular proliferation inhibitors, primary screen, cell-based, beta-gal Tulahuen parasites, NIH3T3 host, luminescence; T. cruzi beta-gal in NIH3T3, GalScreen luminescence, 90 h; inhibition, % at 8.34 µM; 77,000 compounds, 5.9% hits;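 active = mean inhibition above about 93%, with at least 55% of replicates each passing it, limit read from the data, passing the limit was not always enough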
C diff growth – C. difficile growth inhibitors, primary screen, HTS. Clostridium difficile clinical isolate growth, OD600, 24 h; active compounds read low. growth activity, negative = inhibition, % at 16 µg/mL (by protocol). 86,000 compounds, 0.25% hits. AID 1259249, 2017;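 active = mean growth activity at or below -80% and every replicate also at or below -80%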
Pf Dd2 inh – P. falciparum Dd2 growth inhibitors, primary screen, SYBR Green fluorescence, single dose replicates. 72 h; active compounds read low. 94,000 compounds, 2.3% hits. activity change, % at 10 µM; in the data active = activity change below about -80%
Each line names hits and unclear results; the compound was inactive in the other large screens. Most compounds without a hit are left out; they make up all but 6.7% or so of the library.

C[C@@H]1CN([C@H](C)CO)C(=O)c2cccc(NC(=O)c3ccc(-c4nccs4)cc3)c2O[C@H]1CN(C)Cc1ccc2c(c1)OCO2	Pf Dd2 inh -92
C[C@@H]1CCCCO[C@@H](CN(C)Cc2ccc(C(=O)Nc3ccccc3N)cc2)[C@@H](C)CN([C@H](C)CO)C(=O)c2cc(NC(=O)Cc3ccccc3)ccc2O1	Pf Dd2 inh -84 (no result: Tcruzi prolif)
O=C(C1CCCC1)N1CC[C@@H]2[C@H]1c1cc(C3=CCCCC3)ccc1N[C@@H]2CO	Pf Dd2 inh -92 (no result: Tcruzi prolif)
C[C@H](CO)N1C[C@H](C)[C@H](CN(C)S(=O)(=O)c2ccc(F)cc2)OCCCC[C@H](C)Oc2ccc(NS(C)(=O)=O)cc2C1=O	none
C[C@H]1CCCCO[C@@H](CN(C)C(=O)C2CCCCC2)[C@@H](C)CN([C@@H](C)CO)C(=O)c2cc(NC(=O)CCC(F)(F)F)ccc2O1	Pf Dd2 inh -82
CN(C)C(=O)C[C@@H]1CC[C@@H]2[C@@H](COc3ccc(NC(=O)c4ccc(F)c(F)c4)cc3C(=O)N2C)O1	none
C[C@@H]1CCCCO[C@H](CN(C)Cc2ccncc2)[C@@H](C)CN([C@@H](C)CO)C(=O)c2cc(NS(=O)(=O)c3cccs3)ccc2O1	none
C/C=C/c1ccc2c(c1)[C@H]1[C@H](CCN1S(=O)(=O)c1cccc(F)c1)[C@@H](CO)N2	Pf Dd2 inh -93 (no result: Tcruzi prolif)
COc1ccc(C#Cc2ccc3c(c2)O[C@H](CN(C)C(=O)CN2CCOCC2)[C@@H](C)CN([C@H](C)CO)S3(=O)=O)cc1	none (no result: Tcruzi prolif)
COc1ccc2c3c([nH]c2c1)[C@H](CO)N(Cc1ccccc1F)CC31CCN(C(=O)C2CCCC2)CC1	none (no result: Tcruzi prolif)
C/C=C/c1ccc([C@@H]2[C@@H](CN(CC)C(=O)CC)N(C(=O)C3CCC3)[C@H]2CO)cc1	none
Cc1noc(C)c1S(=O)(=O)Nc1ccc2c(c1)C(=O)N([C@@H](C)CO)C[C@H](C)[C@@H](CN(C)Cc1ccc(C(=O)Nc3ccccc3N)cc1)OCCCC[C@@H](C)O2	Pf Dd2 inh -85
CO[C@@H]1CN(C)C(=O)c2ccc(NC(=O)NC(C)C)cc2OC[C@@H](C)N(Cc2ccccc2)C[C@H]1C	Pf Dd2 inh -85 (no result: Tcruzi prolif)
CCC(=O)NC[C@H]1[C@H](c2ccc(C3=CCCC3)cc2)[C@@H](CO)N1C(C)=O	none
CCCNC(=O)C[C@H]1CC[C@H]2[C@H](COc3ccc(NC(=O)c4cc(C)on4)cc3C(=O)N2C)O1	none
C[C@@H]1CCCCO[C@@H](CN(C)Cc2ccccc2)[C@@H](C)CN([C@H](C)CO)C(=O)c2cc(NC(=O)Nc3cccc4ccccc34)ccc2O1	none (no result: Tcruzi prolif)
C[C@@H]1CN([C@H](C)CO)C(=O)c2cccc(NS(=O)(=O)c3ccccc3)c2O[C@H]1CN(C)S(=O)(=O)c1cn(C)cn1	none
C[C@@H]1CCCCO[C@@H](CN(C)C(=O)C2CCCCC2)[C@H](C)CN([C@@H](C)CO)C(=O)c2cc(NC(=O)c3ccccc3)ccc2O1	none
COc1ccc2c3c([nH]c2c1)[C@@H](CO)N(Cc1ccccc1Cl)CC31CCN(C(=O)C2CC2)CC1	Pf Dd2 inh -87 (no result: Tcruzi prolif)
CC(C)C#Cc1ccc([C@H]2[C@@H](CO)N3CCCCN(C(=O)c4ccc(F)cc4)C[C@@H]23)cc1	none
O=C(Nc1cccc(F)c1)N1CC(=O)N2[C@H](CO)[C@@H](c3ccc(C#CCC4CCCC4)cc3)[C@H]2C1	none (no result: Tcruzi prolif)
C[C@@H]1CN([C@H](C)CO)S(=O)(=O)c2ccc(C3=CCCCC3)cc2O[C@H]1CN(C)Cc1cccnc1	none (no result: Tcruzi prolif)
CCCNC(=O)N(C)C[C@@H]1Oc2cc(-c3ccc(C)cc3)ccc2S(=O)(=O)N([C@H](C)CO)C[C@@H]1C	none
COc1ccc(S(=O)(=O)N(C)C[C@H]2OCCCC[C@@H](C)Oc3ccc(NC(=O)Nc4ccc5c(c4)OCO5)cc3C(=O)N([C@@H](C)CO)C[C@H]2C)cc1	Pf Dd2 inh -85
CC(C)CC#Cc1ccc2c(c1)O[C@H](CN(C)C(=O)c1cccnc1)[C@@H](C)CN([C@@H](C)CO)S2(=O)=O	none
O=C(c1ccc(F)cc1)N1CCCCN2[C@H](CO)[C@@H](c3ccc(C#CC4(O)CCCC4)cc3)[C@@H]2C1	none
CN1c2ccc(-c3cccc(F)c3)cc2[C@H]2[C@H](CCN2C(=O)c2ccc3c(c2)OCO3)[C@@H]1CO	none
CN1CCN(C(=O)C[C@H]2CC[C@@H]3[C@H](COC[C@@H](O)CN3CC3CCOCC3)O2)CC1	none
CCCC#Cc1ccc2c(c1)O[C@@H](CN(C)C(=O)c1ccccc1F)[C@@H](C)CN([C@@H](C)CO)S2(=O)=O	Pf Dd2 inh -83
C[C@@H](NC(=O)C[C@@H]1CC[C@H](NC(=O)CN2CCOCC2)[C@H](CO)O1)c1ccccc1	none (no result: C diff growth)
OC[C@@H]1[C@@H](c2ccc(-c3cccnc3)cc2)[C@@H]2CN(CC3CCOCC3)CCCCN12	none
